# In all, about 350,000 compounds went through this assay and about 9,900 (2.8%) were called active. Not shown: some 15% with an inconclusive outcome. This is one part of a sample in which actives are shown more often than they occur. Values without a mark were called inactive. Calls come from the whole dose curve; as a rule, active = well fitted activation curve with a large enough effect; inconclusive = small, poorly fitted or top-dose-only effect; inactive = no such curve, though single readings can be large or run the other way.
# Experiment: A quantitative high throughput screen for small molecules that induce DNA re-replication in MCF 10a normal breast cells. For activity, positive = re-replication: % of control where 0% means no effect. Note: nearly all actives have a fitted effect of over 50% in size.
# Conditions: MCF 10A DNA re-replication, Hoechst nuclear intensity, 48 h; series mostly up to 46.1 µM; activity, positive = re-replication: at the top concentration
# Description: H Molecular Libraries Probe Production Network [MLPCN]
# NIH Chemical Genomics Center [NCGC]
# Assay Provider: Melvin DePamphilis, NICHD, NIH
# Eukaryotic cells normally restrict genome duplication to once per cell division. When this process is aberrant, DNA re-replication occurs when cells reinitiate DNA replication before the first round of replication is complete. DNA re-replication induces the DNA damage response, arrests cell proliferation, and triggers apoptosis. The cell cycle components cyclin A, Cdt-1, Cdc6 and geminin are critical regulators of this process and their misregulation results in DNA re-replication in normal and cancer cells. To identify compounds that induce re-replication in normal cells, an image-based assay was used to measure DNA content of nuclei, as detected by the fluorescent DNA binding dye, Hoechst. Cell nuclei were imaged by a fluorescence scanning plate imager and compounds that induce DNA re-replication were identified by the increase of nuclei with elevated fluorescence intensity
# For screening, 250 cells in 5 uL/well were dispensed into black clear 1536-well plates (Aurora) using a solenoid-based dispenser. Following transfer of 23 nL compound or DMSO vehicle by a pin tool, the plates were incubated 48 hr at 37 C and 5% CO2. After addition of 1 uL/well Hoescht stain, the plates were incubated 40 min at 37 C, 5% CO2 and total intensity of fluorescent objects (nuclei) were enumerated by an Acumen Explorer Ex3 (TTP LabTech) fluorescence scanning plate imager (405 nm excitation, 500-530 nm emission).
# Keywords: NIH Roadmap, MLPCN, MLI, MLSMR, qHTS, NCGC, DNA replication, cancer
# Potency is the fitted concentration of half-maximal effect.
Compound,"activity, positive = re-replication [%]",Potency
COc1ccc(NC(=O)CN(C)CC(=O)Nc2cccc(C(F)(F)F)c2)cc1,0.322,–
Cn1c(N)c(C(=O)COC(=O)COc2ccc(Cl)cc2)c(=O)n(C)c1=O,-4.1,–
CNC(=O)COC(=O)c1cc(-c2ccc(OC)cc2)nc2ccccc12,1.21,–
CCC1(C)Cc2c(sc3nc4n(c(=O)c23)CCCS4)CO1 (stereo unspecified),9.25,–
COc1ccc(CCNC(=O)COC(=O)c2cnc(Cl)c(Cl)c2)cc1,8.58,–
Clc1ccccc1CSc1nnc(-c2ccco2)c(-c2ccco2)n1,–,18.4 µM (active)
CC(CN1CCOCC1)OC(=O)c1ccc(Cl)cc1Cl (stereo unspecified),0.31,–
COc1ccc(OC(C)C(=O)NCCc2nc3ccccc3[nH]2)cc1 (stereo unspecified),-0.913,–
O=C(Nc1cccc(F)c1)c1cc(-c2ccco2)nc2ccccc12,6.3,–
Cc1ccc(Cc2nc(-c3cccc(C)c3)no2)cc1,5.26,–
Cc1ccc(-c2n[nH]c(=S)n2/N=C/c2cc3c(cc2[N+](=O)[O-])OCO3)cc1,12.5,–
CCc1nc(C)cn1S(=O)(=O)c1cc([N+](=O)[O-])ccc1Cl,–,6.51 µM (active)
O=C(C1CC(=O)N(C2CCCC2)C1)N1CCN(c2cccc(C(F)(F)F)c2)CC1 (stereo unspecified),0.122,–
COc1ccc(Nc2ccc3ccccc3c2)cc1,–,23.1 µM (active)
CC(OC(=O)c1ccc([N+](=O)[O-])cc1)C(=O)NCC1CCCCC1 (stereo unspecified),-0.0529,–
COc1cccc(C(=O)Nc2ccc(NC(=O)c3ccco3)cn2)c1,2.33,–
O=C(OCC(=O)N1CCc2ccccc21)c1ccc([N+](=O)[O-])cc1,0.345,–
Cc1ccc(S(=O)(=O)N2[C@@H](c3ccccc3F)C(C(=O)O)=CC[C@H]2c2ccc(Cl)cc2)cc1,–,7.31 µM (active)
Cc1cc(N2CCCC2)ccc1NC(=O)COc1ccc(Cl)cc1,-0.481,–
COc1cc(/C=N\Nc2nc(-c3cccs3)c(NC(C)=O)s2)ccc1O,0.153,–
Cc1ccccc1C(=O)NC(=S)Nc1ccc(N2CCN(C(=O)c3ccccc3)CC2)cc1,-7.1,–
O=C(O)/C=C/C(=O)Nc1ccc(F)cc1F,18.2,–
O=C1NC(c2ccccc2)Cc2ccncc21 (stereo unspecified),1.31,–
CCOC(=O)CCCCCC(=O)Nc1ccc2c(c1)CC(=O)N([C@@H](C)CO)C[C@H](C)[C@@H](CN(C)Cc1ccccc1)O2,-21.7,–
O=c1oc2ccccc2cc1-c1cn(-c2ccccc2)c(=S)[nH]1,–,5.8 µM (active)
COc1ccc(/C=C2\N=C3CCCN3C2=O)cc1,1.17,–

Compound,"activity, positive = re-replication [%]",Potency
Cc1ccc(Cn2c(=N)c(S(=O)(=O)c3ccc(C)cc3)cc3c(=O)n4ccccc4nc32)cc1,–,5.8 µM (active)
COc1ccc(CNC(=O)CN2C(=O)NC3(CCCc4sccc43)C2=O)cc1 (stereo unspecified),2.5,–
CN(C(=O)c1cccc(NC(=O)Cc2ccc(NC(=O)C3CCN(C(=O)C4CCCCC4)CC3)cc2)c1)C1CCC1,-2.91,–
COc1ccccc1Cc1nc(-c2ccc(C)cc2)no1,–,5.8 µM (active)
Cc1cc(C)c(C#N)c(SCc2[nH]nc3c2C(c2ccccc2)C(C#N)=C(N)O3)n1 (stereo unspecified),-7.51,–
CSCCC(NC(=O)COc1ccccc1)C(=O)N(C)CC(=O)Nc1ccc(C)cc1 (stereo unspecified),1.63,–
O=C(Nc1ccc2oc(-c3ccc4ccccc4c3)nc2c1)c1cccs1,–,5.17 µM (active)
CC1(C)CC(=O)C=C(c2ccc3ncccc3c2)C1,6.67,–
COc1ccc(OCc2cn3c(C)cc(C)nc3n2)cc1,-2.68,–
Cc1nc(N2CCOCC2)nc2c1CCCC2,6.16,–
C/C=C/c1ccc(OCC(=O)OCC(=O)Nc2c(C)nn(-c3ccccc3)c2C)c(OC)c1,0.529,–
O=C(Nc1ccccc1N1CCCC1)c1ccc2ccccc2c1,-0.122,–
O=C(NCCN1CCOCC1)/C(=C/c1ccc(F)cc1)NC(=O)c1ccccc1,-3.22,–
Cc1ccc(-c2csc(NC(=O)Cn3[nH]c(=O)c4ccccc4c3=O)n2)cc1,–,3.26 µM (active)
COc1ccc(Br)cc1CN(C)C(=O)C1CC(=O)N(C2CCCC2)C1 (stereo unspecified),1.01,–
CCOc1ccc(NC(=O)CN(C)C(=O)CCSc2ccc(F)cc2)cc1OCC,14.2,–
O=C(CSc1nc2ccccc2c(=O)n1-c1ccccc1F)N1CCOCC1,-2.83,–
Cc1cccc(NC(=O)c2cccnc2Cl)n1,-3.66,–
O=C(CNC(=O)c1ccc2ccccc2c1)Nc1ncccc1O,0.181,–
O=C1C=C(c2cc(C(F)(F)F)cc(C(F)(F)F)c2)C[C@@H](c2ccc3c(c2)OCO3)C1,-4.9,–
CN(CC(=O)NCC(c1ccccc1)N1CCCC1)S(=O)(=O)c1ccc(Cl)cc1 (stereo unspecified),13.6,–
CCOc1cccc(/C=C/c2ccc3ccccc3n2)c1OC(C)=O,–,23.1 µM (active)
CCc1sc(C(=O)N2CCN(CC(=O)Nc3cccc(F)c3)CC2)cc1C,-1.39,–
COc1ccc(C(=O)N2CCN(c3ncccn3)CC2)cc1S(=O)(=O)N1CCOCC1,0.66,–
CC(=O)Nc1ccc(S(=O)(=O)Nc2nc(-c3ccc(C(C)(C)C)cc3)cs2)cc1,-4.78,–
